The results in this text go back to PubChem BioAssay (NCATS).

A number with no mark means an inactive call. Inconclusive results are not listed. Active and inactive are the calls of the source. Unless noted, the call rests on the fitted dose curve; in most records, active means well fitted curve in the direction sought with a large enough effect; inconclusive means small, poorly fitted or top-dose-only effect, or another doubt; inactive means no such curve, though single readings can be large; an effect the other way counts as inactive or inconclusive. Bounds are passed on as bounds.

Assay [1] addresses DNA dC->dU-editing enzyme APOBEC-3G (Homo sapiens) (UniProt Q9HC16). Put plainly: qHTS for inhibitors of Vif-A3G interactions: Validation (AID 588379). Further: 0% is about no effect. In outline:
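HeLa cells stably expressing Vif and A3G-eYFP, 700 cells/well, incubated overnight at 37 deg C, then exposed to compound overnight at 37 deg C. Inhibition of Vif-mediated degradation read as increased yellow fluorescence (Ex 488/Em 500-530) by laser-scanning cytometry.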

Assay [2] addresses Rap guanine nucleotide exchange factor 3 (Homo sapiens) (UniProt O95398). Put plainly: Confirmatory qHTS for antagonist of cAMP-regulated guanine nucleotide exchange factor 3 (EPAC1) (AID 1645880). Further: nearly all actives have a fitted effect of over 55% in size. Further: potency means the concentration at half of the fitted maximal effect.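 On activity, negative = inhibition: plate controls were DMSO only for no effect and full effect of the ATA control for full effect.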 Conditions: EPAC1 Rap1B-BODIPY-GDP exchange, fluorescence; activity, negative = inhibition: at 115 µM (top of the series). In a few lines:
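Nucleotide exchange uses 100 nM EPAC1, 250 nM RAP1B-BODIPY-GDP and 50 uM GDP, with compounds in a concentration-titration series. After 5 min at room temperature, fluorescence (480 nm ex/540 nm em) is read every 5 min for 30 min. Data are normalized to control ATA and DMSO.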

Assay [3] shares this target. As to the kind of experiment: Confirmatory qHTS for agonist of cAMP-regulated guanine nucleotide exchange factor 3 (EPAC1) (AID 1645881).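 Further: EPAC1 catalysed release of BODIPY-GDP from Rap1B seen as fluorescence loss; nearly all actives have a fitted effect of over 75% in size.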 On the technique in general: qHTS replaces the single test concentration by a dilution series.
Assay [4] addresses Rap guanine nucleotide exchange factor 4 (Homo sapiens) (UniProt Q8WZA2). As to the kind of experiment: Confirmatory qHTS for agonist of cAMP-regulated guanine nucleotide exchange factor 4 (EPAC2) (AID 1645884).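 Further: nucleotide exchange releases bodipy-GDP from Rap1 and this lowers its fluorescence; on the % scale 0 is the no-effect control and ±100 the full control effect; nearly all actives have a fitted effect of over 65% in size.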
Assay [5] shares this target. Put plainly: Confirmatory qHTS for antagonist of cAMP-regulated guanine nucleotide exchange factor 4 (EPAC2) (AID 1645885). Further: nearly all actives have a fitted effect of over 25% in size. Further: potency means the concentration at half of the fitted maximal effect. On activity change, negative = inhibition: on the % scale 0 is the no-effect control and ±100 the full control effect.
Assay [6] addresses Cytochrome P450 3A4 (Homo sapiens) (UniProt P08684). As to the kind of experiment: qHTS Assay for Inhibitors and Substrates of Cytochrome P450 3A4 (AID 884). Further: potency means the concentration at half of the fitted maximal effect; nearly all actives have a fitted effect of over 50% in size. In a few lines: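 20 nM human CYP3A4 with 25 uM Luciferin-PPXE (at KM) in 200 mM KPO4, preincubated 10 min with compound; NADPH regeneration started a 60 min RT reaction. Luciferin detected by luminescence, normalized to 57 uM ketoconazole as full inhibition.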

For assay [7] the target is unchanged. Put plainly: qHTS Assay for Activators of Cytochrome P450 3A4 (AID 885). Further: nearly all actives have a fitted effect of over 65% in size. In outline: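 Signal was normalized against complete inhibition by 57 uM ketoconazole. The reaction used 20nM CYP3A4 with 25uM Luciferin-PPXE, 10-min compound preincubation and a 60-min NADPH-supported step at RT.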
Assay [8] can be described thus: Confirmation and Secondary Assay for Modulators of Hemoglobin Beta Chain Splicing at IVS2 654 locus (AID 910).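 Further: HeLa cells stably carrying EGFP split by mutant beta-globin IVS2-654 intron; % of control where 0% means no effect.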 In outline: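 HeLa cells stably expressing EGFP interrupted by β-globin IVS2-654 intron, seeded overnight in Opti-MEM/2% FCS, then treated 2 days at 37 °C. Restored splicing read as total peak GFP intensity per well by laser scanning cytometry (488 nm excitation, 500–520 nm emission); 500 nM antisense PNA as control.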

Assay [9] in a line: Confirmation and Secondary Assay for Modulators of Hemoglobin Beta Chain Splicing at IVS2 705 locus (AID 930).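 Further: HeLa cells stably expressing the EGFP-705 splicing reporter; GFP fluorescence per well restored by corrected splicing of the IVS2-705 intron in EGFP; % of control where 0% means no effect.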 In a few lines:
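Read-out: total peak GFP fluorescence per well (488 nm excitation, 500-520 nm emission) by laser-scanning cytometry. Cells: HeLa EGFP-705 splicing reporter, 2 days compound exposure in Optimem/2% FCS.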

For assay [10], the target named is Lysosomal acid glucosylceramidase (Homo sapiens) (UniProt P04062). Put plainly: Glucocerebrosidase-p2 (AID 348; in the data active means potency below about 10 µM; further: potency means the concentration at half of the fitted maximal effect). Particulars: purified GBA, blue fluorogenic substrate, 40 min. In outline: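 Compounds titrated from 0.6 nM upwards against 0.2 nM enzyme in pH 5.9 citric acid/KH2PO4, taurocholate, tween-20; blue fluorogenic substrate 80 uM, 40 min room temperature, stopped and read Ex 365/Em 440 for AC50.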

Assay [11] is described as follows: AP1 Signaling Pathway (AID 357; active means well fitted curve in either direction with a large enough effect, not every such curve was filed as active;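 further: ME-180 reporter cells stimulated with EGF at its EC50 level; on the % scale 0 is the no-effect control and ±100 the full control effect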). Conditions: ME-180 AP-1-bla reporter, EGF-induced, beta-lactamase ratio, 5 h; at 7.69 µM (top of the series) unless noted. In a few lines: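 First, ME-180 AP-1-bla cells were cultured overnight at 37 °C in low-serum Opti-MEM. Next, titrated compounds with EC50 EGF were incubated 5 hours. Finally, CCF4 was added for 2.5 hours and the 460/530 nm ratio recorded.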

For assay [12], the target named is Cytochrome P450 1A2 (Homo sapiens) (UniProt P05177). As to the kind of experiment: p450-cyp1a2 (AID 410; calls by dose curve; further: potency means the concentration at half of the fitted maximal effect). In a few lines: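 Human CYP1A2 (20nM) demethylated Luciferin-ME at its Km (100uM) in 100mM KPO4. After 10 min compound preincubation, NADPH regeneration ran the reaction 60 min at room temperature. Luciferin was read by luminescence, normalized to 57 uM furafylline.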

A short description of assay [13]: Stat Signaling Pathway (AID 446; active means well fitted curve in either direction with a large enough effect, not every such curve was filed as active;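 further: ME-180 cervical cancer cells given 40 pM IL-6 alongside compound; SIE-controlled beta-lactamase reporter measured as 460/530 nm FRET emission ratio; on the % scale 0 is the no-effect control and ±100 the full control effect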). In a few lines:
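Reporter line: ME-180 cervical carcinoma, SIE-beta-lactamase. Treatment: compound with 40 pM IL-6, 5 hrs, 37 C, in low-serum OPTI-MEM with 10 mM HEPES pH 7.3. Detection: 460/530 nm fluorescence.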

In assay [14] the target is 3',5'-cyclic-AMP phosphodiesterase 4B (Homo sapiens) (UniProt Q07343). As to the kind of experiment: qHTS Assay for Inhibitors of PDE-IV (AID 607; active means well fitted activation curve with a large enough effect in the main read-out, with a control signal flat, not every such curve was filed as active; further: % of control where 0% means no effect). In a few lines: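 Cell-based read-out of cAMP via a modified cyclic nucleotide-gated channel and membrane potential dye (535/590 nm) in HEK293 cells expressing PDE4 endogenously. Compounds tested up to 22.9 uM final; 100 uM RO 20-1724 reference.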

The target in assay [15] is Cytochrome P450 2C9 (Homo sapiens) (UniProt P11712). As to the kind of experiment: qHTS Assay for Inhibitors and Substrates of Cytochrome P450 2C9 (AID 883). Further: potency means the concentration at half of the fitted maximal effect; nearly all actives have a fitted effect of over 60% in size. In a few lines:
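Human CYP2C9 (10nM) with Luciferin-H at 100uM (its KM) in 25mM KPO4; compound preincubated 10 min at 37C, then NADPH regeneration for 60 min at 37C. Luciferin read by luminescence after detection reagent; normalized to 57uM sulphaphenazole as full inhibition.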

Assay [16] has as its target Cytochrome P450 2D6 (Homo sapiens) (UniProt P10635). As to the kind of experiment: qHTS Assay for Inhibitors and Substrates of Cytochrome P450 2D6 (AID 891). Further: potency means the concentration at half of the fitted maximal effect; nearly all actives have a fitted effect of over 60% in size. In outline:
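Human CYP2D6 (5 nM) with 30 uM Luciferin-ME EGE (at Km) in 100 mM KPO4, compound preincubated 10 min, then NADPH regeneration system for 60 min at room temperature. Luciferin read by luminescence; normalized to 1.43 uM quinidine.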

For assay [17], the target named is Cytochrome P450 2C19 (Homo sapiens) (UniProt P33261). As to the kind of experiment: qHTS Assay for Inhibitors and Substrates of Cytochrome P450 2C19 (AID 899). Further: potency means the concentration at half of the fitted maximal effect; nearly all actives have a fitted effect of over 60% in size. In outline:
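5 nM human CYP2C19 with 10uM Luciferin-H EGE (at KM) in 50mM KPO4, compound preincubated 10 min at 37C, then NADPH regeneration for 60 min at 37C. Luciferin read by luminescence after detection reagent; normalized to 57uM ketoconazole as full inhibition.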

The target in assay [18] is Dual specificity protein kinase CLK4 (Homo sapiens) (UniProt Q9HAZ1). As to the kind of experiment: qHTS Assay for Inhibitors of CDC-like Kinase 4 (ADP-Glo Assay) (AID 1771). Further: potency means the concentration at half of the fitted maximal effect; nearly all actives have a fitted effect of over 70% in size. In a few lines: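 Clk4 (25 nM) was incubated 1 hr at room temperature with 100 uM RS repeat peptide and 1 uM ATP in buffer with 2 mM MgCl2, 0.5 mM EGTA, 2.5 mM DTT. ADP formed was quantified by ADP-Glo luminescence.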

Assay [19] shares this target. Put plainly: qHTS Assay for Inhibitors of CDC-like Kinase 4 (ADP-FP Assay) (AID 1795).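 Further: recombinant human CLK4 phosphorylating RS repeat peptide at 1 µM ATP; on the % scale 0 is the no-effect control and ±100 the full control effect; nearly all actives have a fitted effect of over 60% in size.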 In a few lines: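 Recombinant Clk4 (6.25 nM) phosphorylated 100 uM RS repeat peptide with 1 uM ATP in 25 mM Tris pH 7.5, 10 mM MgCl2, 0.5 mM EGTA, 2.5 mM DTT, 0.01% Triton X-100 for 1 h. ADP was detected by Transcreener ADP2 competitive fluorescence polarization after 30 min at room temperature.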

Assay [20] concerns the target Ubiquitin carboxyl-terminal hydrolase 1 (Homo sapiens) (UniProt O94782). As to the kind of experiment: Inhibitors of USP1/UAF1: Pilot qHTS (AID 504865).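 Further: rhodamine fluorescence freed from ubiquitin-rhodamine substrate followed over time; top concentration of the series differs between compounds; on the % scale 0 is the no-effect control and ±100 the full control effect; nearly all actives have a fitted effect of over 35% in size.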 In outline:
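USP1/UAF1 complex at 1 nM preincubated 15 min at room temperature with compound, then Ub-Rho substrate added at 150 nM final. Fluorescence (480/540 nm) read kinetically in 50 mM HEPES pH 7.8, 0.5 mM EDTA, 1 mM TCEP, 0.1 mg/ml BSA, 0.01% Tween-20.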

Rap guanine nucleotide exchange factor 3 (Homo sapiens), sequence (O95398 whole entry, looked up): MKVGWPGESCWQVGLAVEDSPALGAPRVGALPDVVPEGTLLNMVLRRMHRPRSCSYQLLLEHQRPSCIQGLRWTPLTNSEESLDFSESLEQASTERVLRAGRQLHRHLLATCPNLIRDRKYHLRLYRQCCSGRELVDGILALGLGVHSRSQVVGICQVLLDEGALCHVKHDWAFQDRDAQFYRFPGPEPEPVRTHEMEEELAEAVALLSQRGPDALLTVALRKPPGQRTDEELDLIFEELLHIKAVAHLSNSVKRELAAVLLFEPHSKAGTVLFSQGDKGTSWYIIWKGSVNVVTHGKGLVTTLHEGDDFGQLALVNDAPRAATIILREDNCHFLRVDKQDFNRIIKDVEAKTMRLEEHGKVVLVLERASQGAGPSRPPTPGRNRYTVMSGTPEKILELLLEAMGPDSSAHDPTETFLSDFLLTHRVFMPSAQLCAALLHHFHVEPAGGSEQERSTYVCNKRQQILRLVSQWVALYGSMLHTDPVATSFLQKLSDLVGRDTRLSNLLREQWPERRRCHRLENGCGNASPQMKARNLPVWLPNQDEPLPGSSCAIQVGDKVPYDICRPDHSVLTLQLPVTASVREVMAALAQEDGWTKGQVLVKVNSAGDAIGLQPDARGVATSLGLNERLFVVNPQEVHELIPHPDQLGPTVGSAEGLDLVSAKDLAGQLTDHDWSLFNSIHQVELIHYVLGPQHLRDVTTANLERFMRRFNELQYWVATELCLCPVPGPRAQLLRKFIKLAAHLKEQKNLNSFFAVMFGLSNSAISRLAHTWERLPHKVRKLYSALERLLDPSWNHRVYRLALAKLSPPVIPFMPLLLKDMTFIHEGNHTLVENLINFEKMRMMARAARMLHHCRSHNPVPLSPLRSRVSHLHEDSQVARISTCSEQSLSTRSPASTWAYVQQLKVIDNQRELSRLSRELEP
Cytochrome P450 3A4 (Homo sapiens), sequence (P08684 whole entry, looked up): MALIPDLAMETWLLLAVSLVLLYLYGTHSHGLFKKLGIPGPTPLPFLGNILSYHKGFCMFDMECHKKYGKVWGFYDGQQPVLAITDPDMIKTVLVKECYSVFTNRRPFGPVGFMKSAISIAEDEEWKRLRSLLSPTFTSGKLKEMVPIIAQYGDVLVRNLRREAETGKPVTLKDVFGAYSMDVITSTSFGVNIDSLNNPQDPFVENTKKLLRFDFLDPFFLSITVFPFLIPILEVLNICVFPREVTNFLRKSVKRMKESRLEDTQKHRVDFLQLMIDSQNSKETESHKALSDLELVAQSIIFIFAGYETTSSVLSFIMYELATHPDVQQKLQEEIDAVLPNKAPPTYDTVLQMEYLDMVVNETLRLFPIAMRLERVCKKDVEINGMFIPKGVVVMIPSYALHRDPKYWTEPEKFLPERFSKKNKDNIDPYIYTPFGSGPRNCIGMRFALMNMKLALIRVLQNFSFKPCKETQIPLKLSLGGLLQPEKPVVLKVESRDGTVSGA
Rap guanine nucleotide exchange factor 4 (Homo sapiens), sequence (Q8WZA2 whole entry, looked up): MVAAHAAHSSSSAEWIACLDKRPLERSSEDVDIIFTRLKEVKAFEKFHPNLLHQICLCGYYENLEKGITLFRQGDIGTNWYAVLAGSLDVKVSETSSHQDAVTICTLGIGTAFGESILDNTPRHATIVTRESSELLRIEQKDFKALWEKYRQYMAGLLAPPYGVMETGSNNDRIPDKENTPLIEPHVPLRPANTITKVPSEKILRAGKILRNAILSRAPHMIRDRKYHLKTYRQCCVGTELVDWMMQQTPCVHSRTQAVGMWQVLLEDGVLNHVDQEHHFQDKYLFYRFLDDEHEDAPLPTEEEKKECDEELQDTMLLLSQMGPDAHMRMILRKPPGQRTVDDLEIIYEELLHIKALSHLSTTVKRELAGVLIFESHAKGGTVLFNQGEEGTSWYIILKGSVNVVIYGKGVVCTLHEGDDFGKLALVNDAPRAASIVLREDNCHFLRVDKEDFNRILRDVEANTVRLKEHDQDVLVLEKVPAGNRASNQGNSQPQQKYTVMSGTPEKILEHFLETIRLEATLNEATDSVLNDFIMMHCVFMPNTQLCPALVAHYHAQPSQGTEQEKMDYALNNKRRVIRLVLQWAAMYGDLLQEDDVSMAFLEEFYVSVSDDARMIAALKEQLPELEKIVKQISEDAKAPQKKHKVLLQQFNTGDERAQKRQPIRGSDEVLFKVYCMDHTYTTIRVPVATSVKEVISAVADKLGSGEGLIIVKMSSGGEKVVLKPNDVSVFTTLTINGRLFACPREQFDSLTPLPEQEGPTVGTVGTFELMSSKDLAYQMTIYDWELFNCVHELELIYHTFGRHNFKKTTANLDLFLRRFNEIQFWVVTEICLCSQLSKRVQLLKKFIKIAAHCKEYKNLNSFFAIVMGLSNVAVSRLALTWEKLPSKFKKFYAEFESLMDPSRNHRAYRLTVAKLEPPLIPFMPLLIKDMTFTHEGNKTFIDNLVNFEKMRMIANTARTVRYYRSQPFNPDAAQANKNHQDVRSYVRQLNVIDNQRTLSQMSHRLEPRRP
Dual specificity protein kinase CLK4 (Homo sapiens), sequence (Q9HAZ1 whole entry, looked up): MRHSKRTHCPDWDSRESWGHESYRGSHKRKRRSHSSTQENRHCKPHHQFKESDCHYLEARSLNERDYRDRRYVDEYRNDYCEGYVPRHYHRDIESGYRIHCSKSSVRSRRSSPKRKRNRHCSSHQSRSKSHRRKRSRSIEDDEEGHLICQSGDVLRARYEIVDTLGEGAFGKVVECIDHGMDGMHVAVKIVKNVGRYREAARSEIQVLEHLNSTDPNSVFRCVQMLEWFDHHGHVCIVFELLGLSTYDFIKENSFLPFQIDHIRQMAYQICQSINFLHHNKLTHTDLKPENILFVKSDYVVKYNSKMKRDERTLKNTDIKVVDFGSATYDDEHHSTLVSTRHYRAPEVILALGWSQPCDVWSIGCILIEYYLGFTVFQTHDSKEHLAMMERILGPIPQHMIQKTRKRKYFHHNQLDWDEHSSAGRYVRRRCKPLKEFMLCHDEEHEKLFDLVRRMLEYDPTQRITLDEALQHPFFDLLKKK
Cytochrome P450 2D6 (Homo sapiens), sequence (P10635 whole entry, looked up): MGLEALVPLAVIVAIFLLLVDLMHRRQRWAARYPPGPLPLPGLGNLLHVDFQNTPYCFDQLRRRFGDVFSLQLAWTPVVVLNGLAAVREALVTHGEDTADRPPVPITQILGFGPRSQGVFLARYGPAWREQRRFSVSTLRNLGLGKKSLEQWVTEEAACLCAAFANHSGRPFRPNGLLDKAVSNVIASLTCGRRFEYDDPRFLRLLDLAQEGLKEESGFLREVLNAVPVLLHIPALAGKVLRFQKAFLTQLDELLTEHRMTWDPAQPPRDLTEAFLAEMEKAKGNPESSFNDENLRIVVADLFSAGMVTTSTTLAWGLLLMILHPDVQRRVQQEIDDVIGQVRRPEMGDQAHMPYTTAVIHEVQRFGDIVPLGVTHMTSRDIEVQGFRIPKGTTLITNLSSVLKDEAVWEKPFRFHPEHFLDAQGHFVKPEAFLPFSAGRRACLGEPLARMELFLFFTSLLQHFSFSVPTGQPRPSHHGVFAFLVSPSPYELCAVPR
3',5'-cyclic-AMP phosphodiesterase 4B (Homo sapiens), sequence (Q07343 whole entry, looked up): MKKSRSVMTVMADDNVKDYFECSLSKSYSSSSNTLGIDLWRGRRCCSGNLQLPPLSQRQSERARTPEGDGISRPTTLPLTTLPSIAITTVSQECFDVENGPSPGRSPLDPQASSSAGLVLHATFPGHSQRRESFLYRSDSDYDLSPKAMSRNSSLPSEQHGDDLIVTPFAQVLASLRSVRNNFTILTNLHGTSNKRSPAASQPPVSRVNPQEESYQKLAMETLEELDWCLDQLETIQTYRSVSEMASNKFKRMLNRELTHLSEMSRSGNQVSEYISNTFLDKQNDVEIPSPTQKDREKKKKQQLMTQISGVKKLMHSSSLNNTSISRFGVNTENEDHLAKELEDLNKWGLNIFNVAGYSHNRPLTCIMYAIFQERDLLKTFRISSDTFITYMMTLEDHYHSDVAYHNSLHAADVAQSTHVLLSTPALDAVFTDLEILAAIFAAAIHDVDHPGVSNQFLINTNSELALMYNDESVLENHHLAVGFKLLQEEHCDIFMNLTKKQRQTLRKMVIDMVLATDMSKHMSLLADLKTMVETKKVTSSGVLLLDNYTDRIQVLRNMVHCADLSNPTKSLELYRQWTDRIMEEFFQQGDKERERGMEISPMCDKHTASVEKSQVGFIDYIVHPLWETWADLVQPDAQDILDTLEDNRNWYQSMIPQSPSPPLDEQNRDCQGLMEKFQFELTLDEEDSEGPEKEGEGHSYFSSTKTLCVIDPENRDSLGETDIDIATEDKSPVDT
Cytochrome P450 2C19 (Homo sapiens), sequence (P33261 whole entry, looked up): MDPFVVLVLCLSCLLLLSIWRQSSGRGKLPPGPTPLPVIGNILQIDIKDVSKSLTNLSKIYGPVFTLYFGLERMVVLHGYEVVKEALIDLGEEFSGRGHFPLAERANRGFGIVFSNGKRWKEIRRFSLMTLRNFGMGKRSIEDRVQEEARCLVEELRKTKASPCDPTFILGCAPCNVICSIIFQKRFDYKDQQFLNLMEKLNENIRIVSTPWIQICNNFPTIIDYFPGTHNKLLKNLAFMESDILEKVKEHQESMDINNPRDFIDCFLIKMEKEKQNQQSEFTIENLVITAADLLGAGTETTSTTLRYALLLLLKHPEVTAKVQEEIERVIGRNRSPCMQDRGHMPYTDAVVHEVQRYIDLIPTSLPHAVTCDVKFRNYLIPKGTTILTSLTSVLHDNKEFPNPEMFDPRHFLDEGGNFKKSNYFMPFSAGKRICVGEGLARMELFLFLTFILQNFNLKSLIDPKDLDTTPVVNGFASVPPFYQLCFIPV
DNA dC->dU-editing enzyme APOBEC-3G (Homo sapiens), sequence (Q9HC16 whole entry, looked up): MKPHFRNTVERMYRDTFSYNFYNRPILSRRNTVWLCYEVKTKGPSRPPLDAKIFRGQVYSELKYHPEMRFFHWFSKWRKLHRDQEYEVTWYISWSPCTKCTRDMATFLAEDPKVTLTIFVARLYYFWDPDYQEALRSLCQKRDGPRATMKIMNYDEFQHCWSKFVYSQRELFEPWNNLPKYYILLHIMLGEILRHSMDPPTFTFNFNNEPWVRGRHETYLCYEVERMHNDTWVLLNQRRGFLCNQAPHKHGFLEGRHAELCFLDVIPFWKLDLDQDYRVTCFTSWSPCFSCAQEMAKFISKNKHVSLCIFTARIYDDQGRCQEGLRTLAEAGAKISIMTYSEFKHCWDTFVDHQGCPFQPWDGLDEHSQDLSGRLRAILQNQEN

For the compound `C=C1CCC(O)C/C1=C\C=C1/CCCC2(C)C1CCC2C(C)CCCC(C)C` (centres undefined), in [1], the call was inactive. Further, the Potency was 55.9 µM (active) in [2] and 39.3 µM (active) in assay [5]. Also, the Potency result in [3] and in assay [4] was “inactive” throughout.

Turning to `COc1ccc2c(=O)c(OC)c(-c3ccccc3)oc2c1`, the Potency was 10 µM (active) in [6] and 13.9 µM (active) in assay [5]. The result in assay [7] was inactive. In addition, the Potency result in assay [8], in assay [9], in assay [2], in assay [3] and in [4] was “inactive” throughout.

As for `COc1ccc2[nH]cc(CCNc3ncnc4ccc(-c5ccccc5OC)cc34)c2c1`, the Potency in assay [10] is over 11.4 µM; in assay [12], 7.94 µM (active); in assay [15], 251 nM (active); in assay [16] it was 3.98 µM (active); in [17], 2 µM (active); in assay [18] it was 25.1 µM (active). In assay [11], the activity change, negative = inhibition was -28.6%. Moreover, the call in assay [13] and in assay [7] was inactive. The Potency entry in assay [14], in [19], in assay [20], in assay [2], in assay [3] and in [4] was “inactive” each time. In assay [5], the Potency result was “inactive”.
